The full data set covers some 7,900 targets. This sample favours those with a hit. About 0.6% of all pairs of compound and target were hits.
How the values were obtained:
Assay in all cases: log2 fold change, soluble protein after heating vs DMSO (PISA); higher = thermal stabilisation; K562 cells, 10 uM, 30 min; active = over 0.2 and 3.5 SD of the protein, either way, in both replicates (recomputed)
[1] = compound: C#Cc1cccc(Nc2ncnc3cc(OCCOC)c(OCCOC)cc23)c1 [erlotinib]
Procedure, shortened: (§1)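 Quantification of soluble protein used TMTpro 16plex LC-MS/MS, with channel sums equalised. Samples were the supernatant after 21,000xg for 90 min of pooled aliquots from K562 cells (2×10^6 cells/mL) treated with 10 μM compound for 30 min, heated for 3 min over 48°C-58°C, and extracted in PBS with 0.5% NP-40 at 4°C. Values, from duplicates, describe thermal stability against control samples on a log2 fold-change scale.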

[2] = compound: C/C(=N\NC(=O)C1=CC(=CC=C1)S(=O)(=O)N2CCOCC2)/C3=C(C=CC(=C3)Cl)O
Procedure, shortened: as §1

[3] = compound: C1=CC(=C(C=C1Cl)C2=NC3=NC=CN=C3C(=N2)NC4=CC=NC=C4)F
Procedure, shortened: as §1

[4] = compound: C1=CC(=CC=C1C2=NC3=C(N2)C=C(C=C3)C(=O)N)OC4=CC=C(C=C4)Cl
Procedure, shortened: as §1

[5] = compound: C1=CC2=C(C=CC(=C2)/C=C\3/C(=O)NC(=NCC4=CC=CS4)S3)N=C1
Procedure, shortened: as §1

[6] = compound: C1=CC2=NC=CN=C2C=C1/C=C/3\C(=O)NC(=O)S3
Procedure, shortened: as §1

[7] = compound: C1=CC=C(C=C1)C2=NC(=C(N2)C3=CC=NC=C3)C4=CC(=C(C=C4)Cl)O
Procedure, shortened: as §1

[8] = compound: C1=CC=C2C(=C1)C3=NNC4=CC=CC(=C43)C2=O
Procedure, shortened: as §1

[9] = compound: C1CCN(C1)C(=O)NC2=CC=CC(=C2)NC3=NC=C(C(=N3)NCCC4=CN=CN4)Br
Procedure, shortened: as §1

[10] = compound: C1CN(CCC1(CC2=CC=C(C=C2)Cl)N)C3=NC=NC4=C3C=CN4
Procedure, shortened: as §1

[11] = compound: C1COCCN1CCN2C3=CC=CC=C3N=C2NC(=O)C4=CC(=CC=C4)[N+](=O)[O-] [IRAK-1-4 Inhibitor I]
Procedure, shortened: as §1

[12] = compound: C=CC(=O)N1CCC[C@@H](n2nc(-c3ccc(Oc4ccccc4)cc3)c3c(N)ncnc32)C1 [ibrutinib]
Procedure, shortened: as §1

[13] = compound: CC(=O)c1cnc2ccc(-c3cc(Cl)c(O)c(Cl)c3)nc2c1N[C@H]1CC[C@H](CN(C)C)CC1
Procedure, shortened: as §1

[14] = compound: CC(C)(C)Cn1c(N)nc2ccc(-c3[nH]c(C(C)(C)C)nc3-c3ccc(F)cc3)nc21 [ralimetinib]
Procedure, shortened: as §1

[15] = compound: CC(C)(O)CC(=O)NCCn1ccc2ncnc(Nc3ccc(Oc4cccc(C(F)(F)F)c4)c(Cl)c3)c21
Procedure, shortened: as §1

[16] = compound: CC(C)C1=C2N=C(C=C(N2N=C1)NCC3=CC=CC=C3)NCCCCCCN
Procedure, shortened: as §1

[17] = compound: CC(C)C[C@@H](C=O)NC(=O)[C@H](CC(C)C)NC(=O)[C@H](CC(C)C)NC(=O)OCc1ccccc1
Procedure, shortened: as §1

[18] = compound: CC(C)N(C[C@H]1O[C@@H](n2cnc3c(N)ncnc32)[C@H](O)[C@@H]1O)[C@H]1C[C@@H](CCc2nc3cc(C(C)(C)C)ccc3[nH]2)C1 [pinometostat]
Procedure, shortened: as §1

[19] = compound: CC1=C(C(CC(=O)N1)C2=CC=C(C=C2)C(F)(F)F)C(=O)NC3=C(C=C4C(=C3)C=NN4)F
Procedure, shortened: as §1

[20] = compound: CC1=C(C2=C(C=C1)C(=O)C3=CC=CC=C3N2CCCN)C
Procedure, shortened: as §1

Measured: log2 fold change

RPS20 isoform 2 (UniProt P60866)
inactive: [1] -0.129 | [2] -0.082 | [3] -0.171 | [4] 0.023 | [5] -0.004 | [6] -0.068 | [7] -0.04 | [8] -0.025 | [9] 0.05 | [10] -0.159 | [11] -0.103 | [12] 0.012 | [13] 0.02 | [14] 0.041 | [15] 0.046 | [16] -0.03 | [17] 0.012 | [18] 0.123 | [19] 0.195
active: [20] -0.368

RPS6KA2 isoform 2 (UniProt Q15349)
active: [8] -0.473 | [14] -0.492
inactive: [1] 0.008 | [2] 0.092 | [3] -0.068 | [4] 0.075 | [5] 0.07 | [6] 0.06 | [7] -0.132 | [9] -0.058 | [10] -0.004 | [11] 0.001 | [12] -0.066 | [13] -0.178 | [15] -0.082 | [16] -0.082 | [17] 0.07 | [18] 0.01 | [19] 0.016 | [20] 0.006

RARS (UniProt P54136)
Sequence of UniProt P54136 (P54136 whole entry, looked up): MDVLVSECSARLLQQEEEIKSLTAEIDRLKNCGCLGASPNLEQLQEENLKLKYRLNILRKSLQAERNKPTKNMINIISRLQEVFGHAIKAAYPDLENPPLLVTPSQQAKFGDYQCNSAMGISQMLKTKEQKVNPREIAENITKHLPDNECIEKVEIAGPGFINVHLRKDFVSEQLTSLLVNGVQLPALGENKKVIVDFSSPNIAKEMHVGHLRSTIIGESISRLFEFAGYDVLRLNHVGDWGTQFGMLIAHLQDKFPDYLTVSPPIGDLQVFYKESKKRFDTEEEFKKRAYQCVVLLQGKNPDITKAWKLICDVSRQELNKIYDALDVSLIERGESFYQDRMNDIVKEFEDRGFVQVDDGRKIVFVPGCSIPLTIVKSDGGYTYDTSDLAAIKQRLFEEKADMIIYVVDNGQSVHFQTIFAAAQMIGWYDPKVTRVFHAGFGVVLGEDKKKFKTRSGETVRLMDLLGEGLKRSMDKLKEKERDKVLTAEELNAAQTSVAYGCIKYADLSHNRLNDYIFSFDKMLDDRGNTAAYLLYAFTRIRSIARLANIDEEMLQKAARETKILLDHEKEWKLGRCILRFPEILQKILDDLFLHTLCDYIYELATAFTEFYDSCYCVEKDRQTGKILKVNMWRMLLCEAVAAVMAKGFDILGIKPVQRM
active: [16] -0.545
inactive: [1] 0.023 | [2] 0.011 | [3] -0.169 | [4] -0.007 | [5] 0.019 | [6] 0 | [7] -0.046 | [8] -0.005 | [9] 0.07 | [10] -0.155 | [11] -0.087 | [12] -0.024 | [13] 0.12 | [14] 0.097 | [15] -0.001 | [17] 0.096 | [18] 0.32 | [19] 0.03 | [20] 0.009

SASH1 (UniProt O94885)
Sequence of UniProt O94885 (O94885 whole entry, looked up): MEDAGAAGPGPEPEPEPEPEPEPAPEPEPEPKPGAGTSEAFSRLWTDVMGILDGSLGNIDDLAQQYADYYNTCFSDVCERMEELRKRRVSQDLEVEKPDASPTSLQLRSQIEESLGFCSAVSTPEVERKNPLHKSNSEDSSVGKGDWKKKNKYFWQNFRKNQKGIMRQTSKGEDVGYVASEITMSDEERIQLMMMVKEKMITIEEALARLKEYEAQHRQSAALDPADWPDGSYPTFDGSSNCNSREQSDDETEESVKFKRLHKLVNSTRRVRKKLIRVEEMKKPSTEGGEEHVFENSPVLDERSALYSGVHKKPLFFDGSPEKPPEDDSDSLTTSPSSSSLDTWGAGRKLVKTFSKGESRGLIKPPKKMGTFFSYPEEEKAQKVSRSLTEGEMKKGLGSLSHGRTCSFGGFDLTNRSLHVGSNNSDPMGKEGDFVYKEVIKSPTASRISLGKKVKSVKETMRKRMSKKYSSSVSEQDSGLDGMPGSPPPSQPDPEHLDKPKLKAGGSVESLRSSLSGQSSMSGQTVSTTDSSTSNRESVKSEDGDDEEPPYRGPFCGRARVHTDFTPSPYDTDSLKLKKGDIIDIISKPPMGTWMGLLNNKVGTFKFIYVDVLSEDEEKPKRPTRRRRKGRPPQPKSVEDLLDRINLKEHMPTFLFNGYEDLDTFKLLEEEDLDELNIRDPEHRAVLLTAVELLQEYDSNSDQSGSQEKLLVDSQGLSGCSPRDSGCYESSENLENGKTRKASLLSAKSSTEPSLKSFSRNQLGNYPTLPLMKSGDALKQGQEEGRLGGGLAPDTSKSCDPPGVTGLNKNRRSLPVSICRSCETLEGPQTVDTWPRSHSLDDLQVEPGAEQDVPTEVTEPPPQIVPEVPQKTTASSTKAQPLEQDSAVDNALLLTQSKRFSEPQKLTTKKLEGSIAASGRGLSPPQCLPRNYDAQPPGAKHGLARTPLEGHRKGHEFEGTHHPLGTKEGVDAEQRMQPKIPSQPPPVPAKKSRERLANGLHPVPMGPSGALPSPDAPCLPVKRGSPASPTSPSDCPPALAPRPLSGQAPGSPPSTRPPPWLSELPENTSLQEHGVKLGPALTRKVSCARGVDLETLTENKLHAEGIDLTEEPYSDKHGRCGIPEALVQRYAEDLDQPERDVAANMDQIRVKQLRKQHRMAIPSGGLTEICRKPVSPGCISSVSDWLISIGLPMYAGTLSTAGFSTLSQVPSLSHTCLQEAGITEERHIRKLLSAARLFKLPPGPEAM
inactive: [1] -0.013 | [2] 0.12 | [3] 0.145 | [4] -0.01 | [5] -0.104 | [6] -0.009 | [7] 0.005 | [8] 0.107 | [9] -0.041 | [10] -0.079 | [11] 0.145 | [12] -0.069 | [13] -0.097 | [14] -0.138 | [15] 0.002 | [16] -0.25 | [17] 0.152 | [18] 0.081 | [19] -0.077 | [20] 0.07

SCG3 (UniProt Q8WXD2)
inactive: [1] -0.076 | [2] 0.141 | [3] 0.023 | [4] 0.088 | [5] 0.09 | [6] -0.015 | [7] 0.103 | [8] -0.094 | [9] -0.05 | [10] 0.036 | [11] -0.003 | [12] 0.035 | [13] -0.107 | [14] 0.061 | [15] 0.039 | [16] 0.203 | [17] 0.038 | [18] -0.139 | [19] 0.05 | [20] -0.359

SDHAF2 (UniProt Q9NX18)
Sequence of UniProt Q9NX18 (Q9NX18 whole entry, looked up): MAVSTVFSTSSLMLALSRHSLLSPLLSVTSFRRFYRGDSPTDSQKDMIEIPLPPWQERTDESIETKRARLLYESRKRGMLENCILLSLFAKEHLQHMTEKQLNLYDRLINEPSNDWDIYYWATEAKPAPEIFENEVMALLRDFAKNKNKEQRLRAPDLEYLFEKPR
active: [2] 0.304
inactive: [1] -0.021 | [3] 0.083 | [4] 0.018 | [5] -0.102 | [6] 0.051 | [7] -0.035 | [8] 0.114 | [9] 0.068 | [10] -0.091 | [11] 0.013 | [12] -0.004 | [13] 0.124 | [14] -0.044 | [15] -0.011 | [16] -0.042 | [17] 0.084 | [18] -0.014 | [19] 0.015 | [20] -0.01

SLC12A9 (UniProt Q9BXP2)
inactive: [1] 0.023 | [2] 0.03 | [3] 0.039 | [4] -0.013 | [5] -0.04 | [6] 0.021 | [7] 0.016 | [8] -0.015 | [9] -0.019 | [10] -0.012 | [11] 0.112 | [12] -0.001 | [13] 0.016 | [14] -0.106 | [15] -0.012 | [16] -0.165 | [17] 0.033 | [18] -0.018 | [19] 0.028 | [20] 0.056

SERINC1 (UniProt Q9NRX5)
Sequence of UniProt Q9NRX5 (Q9NRX5 whole entry, looked up): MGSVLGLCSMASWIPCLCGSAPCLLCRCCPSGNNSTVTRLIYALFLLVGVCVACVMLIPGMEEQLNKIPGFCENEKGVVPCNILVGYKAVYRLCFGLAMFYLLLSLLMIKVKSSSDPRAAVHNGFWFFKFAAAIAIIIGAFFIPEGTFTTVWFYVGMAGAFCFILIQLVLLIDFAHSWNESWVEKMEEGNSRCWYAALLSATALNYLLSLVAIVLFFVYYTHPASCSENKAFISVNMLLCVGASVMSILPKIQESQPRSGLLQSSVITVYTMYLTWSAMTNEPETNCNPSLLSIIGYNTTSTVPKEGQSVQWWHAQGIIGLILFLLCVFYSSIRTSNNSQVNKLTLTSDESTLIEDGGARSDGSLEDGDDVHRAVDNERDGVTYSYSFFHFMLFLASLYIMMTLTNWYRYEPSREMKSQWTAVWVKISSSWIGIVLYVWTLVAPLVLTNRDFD
inactive: [1] -0.034 | [2] -0.023 | [3] -0.006 | [4] 0.096 | [5] -0.026 | [6] 0.085 | [7] 0.018 | [8] 0.149 | [9] 0.115 | [10] -0.031 | [11] 0 | [12] 0.023 | [13] 0 | [14] -0.106 | [15] -0.235 | [17] 0.095 | [18] -0.022 | [19] 0.038 | [20] 0
active: [16] -0.568

SACM1L (UniProt Q9NTJ5)
Sequence of UniProt Q9NTJ5 (Q9NTJ5 whole entry, looked up): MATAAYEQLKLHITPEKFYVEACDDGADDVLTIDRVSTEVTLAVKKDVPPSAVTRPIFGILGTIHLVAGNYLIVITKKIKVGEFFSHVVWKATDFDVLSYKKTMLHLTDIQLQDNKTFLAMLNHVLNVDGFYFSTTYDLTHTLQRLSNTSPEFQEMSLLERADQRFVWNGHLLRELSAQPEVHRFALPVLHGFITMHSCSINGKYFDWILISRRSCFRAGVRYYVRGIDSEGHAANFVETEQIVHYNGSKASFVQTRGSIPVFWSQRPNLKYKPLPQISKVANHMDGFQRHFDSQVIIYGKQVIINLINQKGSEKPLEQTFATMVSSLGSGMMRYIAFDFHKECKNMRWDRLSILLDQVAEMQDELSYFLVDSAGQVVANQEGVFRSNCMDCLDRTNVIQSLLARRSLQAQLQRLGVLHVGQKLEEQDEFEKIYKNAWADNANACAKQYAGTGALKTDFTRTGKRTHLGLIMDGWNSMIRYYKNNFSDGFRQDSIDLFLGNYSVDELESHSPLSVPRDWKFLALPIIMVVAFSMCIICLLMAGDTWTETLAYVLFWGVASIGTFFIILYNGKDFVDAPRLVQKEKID
active: [16] -0.262
inactive: [1] 0.005 | [2] 0.1 | [3] 0.109 | [4] -0.061 | [5] 0.039 | [6] -0.007 | [7] 0.077 | [8] 0.009 | [9] 0.001 | [10] 0.068 | [11] 0.008 | [12] -0.031 | [13] -0.022 | [14] 0.064 | [15] -0.007 | [17] -0.01 | [18] -0.042 | [19] -0.035 | [20] 0.029

RNF220 (UniProt Q5VTB9)
Sequence of UniProt Q5VTB9 (Q5VTB9 whole entry, looked up): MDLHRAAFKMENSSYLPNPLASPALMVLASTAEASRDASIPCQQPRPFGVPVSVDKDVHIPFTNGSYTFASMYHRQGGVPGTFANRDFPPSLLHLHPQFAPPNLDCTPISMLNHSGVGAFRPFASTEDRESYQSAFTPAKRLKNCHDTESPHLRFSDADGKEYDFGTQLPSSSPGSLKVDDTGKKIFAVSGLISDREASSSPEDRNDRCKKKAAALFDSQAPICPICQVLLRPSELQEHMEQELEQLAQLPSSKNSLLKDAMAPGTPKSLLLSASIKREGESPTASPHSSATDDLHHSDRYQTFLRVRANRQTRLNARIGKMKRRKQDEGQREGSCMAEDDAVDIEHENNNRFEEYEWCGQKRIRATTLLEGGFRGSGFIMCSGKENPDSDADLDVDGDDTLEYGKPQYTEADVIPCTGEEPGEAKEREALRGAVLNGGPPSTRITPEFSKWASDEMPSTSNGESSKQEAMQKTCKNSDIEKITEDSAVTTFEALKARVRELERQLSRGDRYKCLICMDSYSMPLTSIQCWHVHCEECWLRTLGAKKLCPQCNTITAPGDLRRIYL
inactive: [1] 0.017 | [2] 0.034 | [3] 0.017 | [4] 0.011 | [5] 0.034 | [6] 0.03 | [7] 0.026 | [8] 0.011 | [9] -0.008 | [10] -0.022 | [11] 0.017 | [12] -0.032 | [13] -0.02 | [14] -0.045 | [15] 0.021 | [16] -0.011 | [17] -0.046 | [18] -0.076 | [19] -0.023 | [20] 0.004

RNPEP (UniProt Q9H4A4)
Sequence of UniProt Q9H4A4 (Q9H4A4 whole entry, looked up): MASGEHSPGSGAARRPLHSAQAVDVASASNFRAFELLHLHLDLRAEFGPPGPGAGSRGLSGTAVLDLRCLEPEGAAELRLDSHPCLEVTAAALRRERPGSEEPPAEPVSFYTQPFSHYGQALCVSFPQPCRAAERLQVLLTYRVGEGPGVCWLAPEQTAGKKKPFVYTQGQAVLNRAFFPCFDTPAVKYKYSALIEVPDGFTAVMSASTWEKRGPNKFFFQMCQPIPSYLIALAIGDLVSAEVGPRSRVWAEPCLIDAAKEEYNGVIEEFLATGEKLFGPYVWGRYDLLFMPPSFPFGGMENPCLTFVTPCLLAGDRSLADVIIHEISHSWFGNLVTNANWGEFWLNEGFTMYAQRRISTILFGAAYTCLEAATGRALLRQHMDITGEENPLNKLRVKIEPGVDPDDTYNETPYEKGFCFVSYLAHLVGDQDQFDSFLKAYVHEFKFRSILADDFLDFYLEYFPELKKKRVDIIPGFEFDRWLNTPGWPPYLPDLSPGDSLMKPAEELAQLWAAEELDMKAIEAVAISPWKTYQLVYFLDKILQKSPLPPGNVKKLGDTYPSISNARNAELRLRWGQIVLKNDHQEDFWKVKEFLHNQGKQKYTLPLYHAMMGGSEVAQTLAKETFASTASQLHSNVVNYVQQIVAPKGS
inactive: [1] 0.053 | [2] 0.053 | [3] 0.053 | [4] 0.007 | [5] 0.009 | [6] 0.019 | [7] 0.036 | [8] -0.008 | [9] -0.004 | [10] -0.016 | [11] -0.004 | [12] -0.018 | [13] 0.02 | [14] 0.011 | [15] -0.055 | [16] -0.182 | [17] -0.021 | [18] 0.018 | [19] 0.004 | [20] 0.137

RNPS1 (UniProt Q15287)
Sequence of UniProt Q15287 (Q15287 whole entry, looked up): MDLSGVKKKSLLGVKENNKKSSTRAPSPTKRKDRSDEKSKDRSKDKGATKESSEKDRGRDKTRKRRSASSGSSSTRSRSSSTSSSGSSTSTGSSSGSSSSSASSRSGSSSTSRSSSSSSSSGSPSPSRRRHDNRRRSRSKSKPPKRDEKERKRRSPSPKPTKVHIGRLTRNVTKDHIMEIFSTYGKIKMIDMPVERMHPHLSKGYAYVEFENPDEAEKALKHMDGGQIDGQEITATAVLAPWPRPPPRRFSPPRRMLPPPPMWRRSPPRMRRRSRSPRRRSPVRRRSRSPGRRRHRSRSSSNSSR
inactive: [1] 0.008 | [2] 0.194 | [3] 0.06 | [4] 0.053 | [5] 0.164 | [6] 0.013 | [7] -0.022 | [8] -0.319 | [9] 0.048 | [10] -0.118 | [11] -0.159 | [12] -0.031 | [13] -0.317 | [14] 0.128 | [15] -0.039 | [16] -0.126 | [17] 0.066 | [18] 0.08 | [19] -0.032
active: [20] -0.746
